The campaign covered roughly 310,000 compounds. About 18,000 (5.8%) were called active. Another 22% or so got no clear call; they are omitted. Calls come from the whole dose curve; as a rule, active = well fitted inhibition curve with a large enough effect; inconclusive = small, poorly fitted or top-dose-only effect, or another doubt; inactive = no such curve, though single readings can be large or run the other way. This excerpt belongs to a sample that is enriched for actives.
Assay: Primary qHTS for delayed death inhibitors of the malarial parasite plastid, 48 hour incubation
Settings: P. falciparum luciferase growth in erythrocytes; series mostly up to 28.7 µM; activity change, negative = inhibition: at the top concentration
Method in brief: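 Growth was read as firefly luciferase luminescence after a 48 h, 37 C, 5% CO2 exposure of compounds to reporter-bearing P. falciparum cultures (0.1% parasitemia, 2% hematocrit final) in Albumax-supplemented RPMI 1640.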
% is set by controls: 0 for no effect and ±100 for the full control effect; potency is the fitted concentration of half-maximal effect.

SMILES | activity change, negative = inhibition | Potency
O=C(Nc1nnc(-c2ccc(F)cc2)s1)c1c(F)cccc1Cl | 10.8% (inactive) | 
Cn1c(-c2ccccc2)c[n+]2c1CCCCC2 | 8.51% (inactive) | 
O=C(OCC(=O)N1CCCC1)c1ccc(Cl)nc1 | 2.9% (inactive) | 
Cc1ccc(S(=O)(=O)N2CCCCC2)cc1C(=O)N1CCN(CCO)CC1 | 0.383% (inactive) | 
CC(C)[C@H](NC(=O)N1CCn2c1nc1ccccc12)C(=O)NCc1ccc2c(c1)OCO2 | -9.51% (inactive) | 
CCOc1ccc(S(=O)(=O)NCCC(=O)NCC2CCCO2)cc1 (stereo unspecified) | 3.77% (inactive) | 
O=C(NC1CCC(O)CC1)c1ccccc1OCc1ccc(F)cc1 (stereo unspecified) | -10.5% (inactive) | 
CCOC(=O)c1c(CN2CCOCC2)n(-c2ccccc2)c2ccc(O)cc12 |  | 10.4 µM (active)
N#Cc1ccc(CN2CCN(CC(=O)Nc3ccccc3C(=O)NC3CC3)CC2)cc1 | -9.94% (inactive) | 
O=C(COC(=O)CNC(=O)C1CCCCC1)NCc1ccccc1 | 23.9% (inactive) | 
Cc1ccc(-c2cc(C(=O)NC3CCN(Cc4ccccc4)CC3)c3ccccc3n2)cc1 |  | 13.1 µM (active)
O=C(COc1ccc(Cl)cc1)NCCS(=O)(=O)N1CCN(c2ccc(F)cc2)CC1 | -29.8% (inactive) | 
Cc1ccc2[nH]c(=O)c(CN(C)S(=O)(=O)c3cccc4nonc34)cc2c1 | 21.1% (inactive) | 
O=C(Nc1ccccc1N1CCOCC1)c1ccc(OCc2cscn2)cc1 | -12.9% (inactive) | 
O=C(Nc1ccccc1)N(Cc1cccnc1)Cc1ccco1 | -0.883% (inactive) | 
CCOC(=O)c1cnc(-n2nc(C)cc2C)nc1-n1nc(C)cc1C | 6.57% (inactive) | 
O=C(Nc1ccnc(-c2ccncc2)n1)c1cccs1 |  | 11.7 µM (active)
CCOC(=O)C1(Cc2cccc(OC)c2)CCN(Cc2csc(C(C)=O)c2)CC1 | -14.8% (inactive) | 
Cc1ccc(CNCc2ccc3c(c2)OCO3)c(C)c1 | 3.76% (inactive) | 
COC(=O)C1(CCSC)NC(c2ccc(OC)cc2OC)C2C(=O)N(c3cccc(C(C)=O)c3)C(=O)C21 (stereo unspecified) | -19.3% (inactive) | 
Cc1cc(F)ccc1S(=O)(=O)Nc1ccc(C(=O)N(C)Cc2ccco2)cc1 | -12.8% (inactive) | 
COc1ccc(Br)cc1/C=N/n1c(C)nnc1C | 0.549% (inactive) | 
CCOc1ccc(C(C)=O)cc1COC(=O)CN1C(=O)NC2(CCCC2)C1=O |  | 13.1 µM (active)
COC(=O)C1(C)CC1(c1ccccc1)c1ccccc1 (stereo unspecified) | -9.84% [at 0.00184 µM] (inactive) | 
CC(C)c1c(C(=O)N/N=C/c2ccc(-c3ccccc3)cc2)nnn1-c1nonc1N | 13.7% (inactive) | 
COc1ccc(CCNC(=O)Cn2c(=O)n(CC3CCCO3)c(=O)c3ccccc32)cc1OC (stereo unspecified) | -10.1% (inactive) | 

SMILES | activity change, negative = inhibition | Potency
COc1cccc(N2CC(NC(=O)c3ccc4ccccc4c3)CC2=O)c1 (stereo unspecified) | 1.12% (inactive) | 
Cc1ccc(S(=O)(=O)Cc2cc(-c3ccc(Cl)cc3)no2)cc1 | -33.3% [at 5.75 µM] (inactive) | 
Cc1cccc(NC(=O)c2cccc(C(F)(F)F)c2)c1 | 18.1% (inactive) | 
CCN(C(=O)CSc1nnc(-c2ccncc2)o1)c1ccccc1 | -1.9% (inactive) | 
Cc1cccc(NC(=O)c2cccnc2Cl)n1 | 9.63% (inactive) | 
Cn1nccc1/C=N\NC(=O)c1ccc(Cl)cc1 | 15% (inactive) | 
NS(=O)(=O)c1cccnc1Nc1cccc(Cl)c1 | 33.3% (inactive) | 
CC(Nc1nc(N2CCCC2)nc2ccccc12)c1ccccc1 (stereo unspecified) |  | 3.7 µM (active)
Oc1cccc(/C=N/Nc2ccc(Cl)nn2)c1O |  | 0.415 µM (active)
O=c1c2ccccc2oc2nc3n(c(=O)c12)CCCS3 | -4.62% (inactive) | 
C=CCc1ccccc1OCC(O)CN1CCN(CCO)CC1 (stereo unspecified) | -12.8% (inactive) | 
COc1ccccc1NC(=O)C(C)OC(=O)CC1CCCC1 (stereo unspecified) | 6.22% (inactive) | 
O=C(CN1C(=O)NC2(CCCCC2)C1=O)N1CCN(C(=O)c2cccs2)CC1 | 3.33% (inactive) | 
COc1ccc(CCc2nc(-c3cccs3)no2)cc1 | 66% (inactive) | 
CC(=O)NCCC(=O)Nc1cc(S(=O)(=O)N2CCOCC2)ccc1N1CCOCC1 | -16.3% (inactive) | 
O=C(NCc1ccco1)C(c1ccncc1)N(C(=O)Cn1nnc2ccccc21)c1ccccc1 (stereo unspecified) | -14% (inactive) | 
Cc1ccc(NC(=O)CN(C)C(=O)c2ccc(Br)o2)cc1 | 4.06% (inactive) | 
CC(=O)C1=C(C)NC2=C(C(=O)CC(C)(C)C2)C1C (stereo unspecified) | -10.5% (inactive) | 
Cc1ccc(C(=O)C(C)OC(=O)Cc2n[nH]c(=O)c3ccccc23)cc1C (stereo unspecified) | 9.11% (inactive) | 
CCN(c1ccccc1)S(=O)(=O)c1cccc(C(=O)NCc2ccccc2CN2CCOCC2)c1 |  | 13.1 µM (active)
O=C1c2ccccc2C(=O)C1c1ccccc1F | 8.55% (inactive) | 
N#Cc1c(NC(=O)CCCN2C(=O)c3ccccc3C2=O)oc(-c2ccccc2)c1-c1ccccc1 | 11.4% (inactive) | 
CCc1ccc2c(c1)cc(CN(C(=S)Nc1ccccc1Cl)C1CC1)c1nnnn12 |  | 6.57 µM (active)
COc1ccc(CCNC(=O)c2c(C)nn(-c3ccccc3)c2Cl)cc1 | 17.6% (inactive) | 
COc1ccc(N(CC(=O)N2CCOCC2)S(=O)(=O)c2ccccc2)cc1Cl | -1.91% (inactive) | 

Reference: PubChem BioAssay AID504832 (National Center for Advancing Translational Sciences (NCATS), 2011)
